Assays:
Assay in all cases: yeast three-hybrid, YBZ-1, SC-Leu-His + 0.5 mM 3-AT, 4 days
Details in all cases: tags: N-Gal4 AD-HA kept; label: inside an RPR1-promoter hybrid RNA with tandem MS2 sites; ssRNA
PUM1 PUF domain R1-NWV = PUM1 PUF domain R1-NWV (Homo sapiens, UniProt Q14671 828-1176, S863N;R864W;Q867V)
Method in brief: (§1)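 Each repeat of the Pumilio-1 PUF domain was randomized at its three base-contacting residues, and these libraries were co-expressed from a centromeric plasmid with matching RNA elements in strain YBZ-1. After four days on SC-Leu (input) or SC-Leu-His + 0.5 mM 3-AT (selection), the repeat regions were PCR-amplified and Illumina-sequenced. The interaction score compares variant frequency between input and selection as a log change, computed in log2 with a pseudocount of 1 for absent variants.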

PUM1 PUF domain R1-YYR = PUM1 PUF domain R1-YYR (Homo sapiens, UniProt Q14671 828-1176, S863Y;R864Y;Q867R)
Method in brief: as §1

PUM1 PUF domain R2-IVF = PUM1 PUF domain R2-IVF (Homo sapiens, UniProt Q14671 828-1176, N899I;Y900V;Q903F)
Method in brief: as §1

PUM1 PUF domain R5-RFR = PUM1 PUF domain R5-RFR (Homo sapiens, UniProt Q14671 828-1176, C1007R;R1008F;Q1011R)
Method in brief: as §1

PUM1 PUF domain R4-EWD = PUM1 PUF domain R4-EWD (Homo sapiens, UniProt Q14671 828-1176, N971E;H972W;Q975D)
Method in brief: as §1

PUM1 PUF domain R5-QNR = PUM1 PUF domain R5-QNR (Homo sapiens, UniProt Q14671 828-1176, C1007Q;R1008N;Q1011R)
Method in brief: as §1

PUM1 PUF domain R6-HFS = molecular target: T1, PUM1 PUF domain R6-HFS (Homo sapiens, UniProt Q14671 828-1176, N1043H;Y1044F;Q1047S)
T1 sequence: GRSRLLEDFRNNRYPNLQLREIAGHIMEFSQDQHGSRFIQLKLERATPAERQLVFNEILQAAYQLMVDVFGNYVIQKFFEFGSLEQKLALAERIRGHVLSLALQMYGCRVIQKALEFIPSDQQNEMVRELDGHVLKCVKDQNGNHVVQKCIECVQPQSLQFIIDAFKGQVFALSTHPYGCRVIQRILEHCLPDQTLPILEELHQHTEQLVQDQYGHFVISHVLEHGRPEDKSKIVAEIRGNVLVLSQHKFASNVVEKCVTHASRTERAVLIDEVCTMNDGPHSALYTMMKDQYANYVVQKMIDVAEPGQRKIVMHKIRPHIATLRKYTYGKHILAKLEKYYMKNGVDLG
Method in brief: as §1

PUM1 PUF domain R8-RFM = PUM1 PUF domain R8-RFM (Homo sapiens, UniProt Q14671 828-1176, N1122R;Y1123F;Q1126M)
Method in brief: as §1

PUM1 PUF domain R8-LYR = PUM1 PUF domain R8-LYR (Homo sapiens, UniProt Q14671 828-1176, N1122L;Q1126R)
Method in brief: as §1

PUM1 PUF domain R3-GRH = PUM1 PUF domain R3-GRH (Homo sapiens, UniProt Q14671 828-1176, C935G;Q939H)
Method in brief: as §1

PUM1 PUF domain R5-RFR, sequence (Q14671 828-1176 C1007R/R1008F/Q1011R): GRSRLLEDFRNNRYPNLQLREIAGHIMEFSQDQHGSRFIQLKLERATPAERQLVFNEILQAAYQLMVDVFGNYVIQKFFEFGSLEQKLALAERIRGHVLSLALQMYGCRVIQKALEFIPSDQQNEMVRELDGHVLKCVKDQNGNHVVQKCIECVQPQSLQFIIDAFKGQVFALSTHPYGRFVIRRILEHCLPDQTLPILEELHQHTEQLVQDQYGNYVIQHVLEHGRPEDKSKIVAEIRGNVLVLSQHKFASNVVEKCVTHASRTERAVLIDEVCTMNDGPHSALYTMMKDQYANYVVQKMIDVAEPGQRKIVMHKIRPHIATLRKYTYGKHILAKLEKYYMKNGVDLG
PUM1 PUF domain R1-YYR, sequence (Q14671 828-1176 S863Y/R864Y/Q867R): as the sequence (Q14671 828-1176 C1007R/R1008F/Q1011R) above, with S36Y, R37Y, Q40R, R180C, F181R, R184Q counted along it

Sequence: GGCUAGAACUAGUGGAUCCCCCGGCGCCCGGCGGCUCGAGCCCGGGUAAGUGUAAAUUGUCUGCAUGCCGCCGGGCGCCAUGCCUGCAGGUCGACUCUAGAAAACAUG
- binding signal (PUM1 PUF domain R1-NWV): 4.33 log2 enrichment (interaction score)
- binding signal (PUM1 PUF domain R1-YYR): 7.65 log2 enrichment (interaction score)

Sequence: GGCUAGAACUAGUGGAUCCCCCGGCGCCCGGCGGCUCGAGCCCGGGUAAGUGUAAAGAGUCUGCAUGCCGCCGGGCGCCAUGCCUGCAGGUCGACUCUAGAAAACAUG
- binding signal (PUM1 PUF domain R2-IVF): 4.01 log2 enrichment (interaction score)

Sequence: GGCUAGAACUAGUGGAUCCCCCGGCGCCCGGCGGCUCGAGCCCGGGUAAGUGUGAAUAGUCUGCAUGCCGCCGGGCGCCAUGCCUGCAGGUCGACUCUAGAAAACAUG
- binding signal (PUM1 PUF domain R5-RFR): 2.74 log2 enrichment (interaction score)

Sequence: GGCUAGAACUAGUGGAUCCCCCGGCGCCCGGCGGCUCGAGCCCGGGUAAGUGUAGAUAGUCUGCAUGCCGCCGGGCGCCAUGCCUGCAGGUCGACUCUAGAAAACAUG
- binding signal (PUM1 PUF domain R4-EWD): 4.33 log2 enrichment (interaction score)

Sequence: GGCUAGAACUAGUGGAUCCCCCGGCGCCCGGCGGCUCGAGCCCGGGUAAGUGUAAAUCGUCUGCAUGCCGCCGGGCGCCAUGCCUGCAGGUCGACUCUAGAAAACAUG
- binding signal (PUM1 PUF domain R1-YYR): 2.79 log2 enrichment (interaction score)

Sequence: GGCUAGAACUAGUGGAUCCCCCGGCGCCCGGCGGCUCGAGCCCGGGUAAGUGUUAAUAGUCUGCAUGCCGCCGGGCGCCAUGCCUGCAGGUCGACUCUAGAAAACAUG
- binding signal (PUM1 PUF domain R5-RFR): 3.92 log2 enrichment (interaction score)
- binding signal (PUM1 PUF domain R5-QNR): 2.93 log2 enrichment (interaction score)

Sequence: GGCUAGAACUAGUGGAUCCCCCGGCGCCCGGCGGCUCGAGCCCGGGUAAGUGUCAAUAGUCUGCAUGCCGCCGGGCGCCAUGCCUGCAGGUCGACUCUAGAAAACAUG
- binding signal (PUM1 PUF domain R5-RFR): 5.35 log2 enrichment (interaction score)

Sequence: GGCUAGAACUAGUGGAUCCCCCGGCGCCCGGCGGCUCGAGCCCGGGUAAGUGUAAAUAGUCUGCAUGCCGCCGGGCGCCAUGCCUGCAGGUCGACUCUAGAAAACAUG
- binding signal (PUM1 PUF domain R5-RFR): 2.72 log2 enrichment (interaction score)
- binding signal (PUM1 PUF domain R1-YYR): 3.43 log2 enrichment (interaction score)
- binding signal (PUM1 PUF domain R6-HFS): 4.79 log2 enrichment (interaction score)
- binding signal (PUM1 PUF domain R8-RFM): 4.37 log2 enrichment (interaction score)
- binding signal (PUM1 PUF domain R8-LYR): 4.3 log2 enrichment (interaction score)
- binding signal (PUM1 PUF domain R3-GRH): 4.23 log2 enrichment (interaction score)

Sequence: GGCUAGAACUAGUGGAUCCCCCGGCGCCCGGCGGCUCGAGCCCGGGUAAGCGUAAAUAGUCUGCAUGCCGCCGGGCGCCAUGCCUGCAGGUCGACUCUAGAAAACAUG
- binding signal (PUM1 PUF domain R8-LYR): 5.06 log2 enrichment (interaction score)

— PMC8384837, “Expanding the binding specificity for RNA recognition by a PUF domain”
